Only some compounds are listed: those with a hit (about 19% of all), similar ones and a draw of the others.
HT1080-NT tox: qHTS for induction of synthetic lethality in tumor cells producing 2HG: qHTS for the HT-1080-NT fibrosarcoma cell line. 1.6% of 360,000 active. AID 686970, 2013. Potency, µM (titrated, usually from 46.1 µM), inactives show top-dose activity, negative = less viability, most hits filed as cytotoxic. HT-1080-NT fibrosarcoma viability, CellTiter-Glo ATP luminescence, 48 h;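 note: NT is the 2HG producing partner of a matched IDH1 knockdown line; potency is the fitted concentration of half-maximal effect; 0% = DMSO-treated cells and -100% = media-only wells without cells; nearly all actives have a fitted effect of over 55% in size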
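Toxicity toward the 2HG-producing NT line was scored as %Activity, normalised to DMSO and no-cell wells, from CellTiter-Glo luminescence after 48 hours' treatment.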
HT1080 IDH1KD tx: qHTS for induction of synthetic lethality in tumor cells producing 2HG: qHTS for the HT-1080-IDH1KD cell line; Potency, µM (highest dose often 46.1 µM), for the others: top-dose activity, negative = toxicity, hits mostly cytotoxic; 2% of 360,000 active; HT-1080 IDH1 knockdown viability, ATP luminescence, 48 h;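 note: potency is the fitted concentration of half-maximal effect; 0% = DMSO wells and -100% = cell-free medium wells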
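IDH1KD HT-1080 cells, 750/well, RPMI + 5% FBS; compound pinned after 2 h settling; 48 h, 37 °C; CellTiter-Glo luminescence; % activity normalised to DMSO and no-cell wells; curves fitted, classed by r2 and efficacy.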
IL1B secr inh: qHTS for Inhibitors of Inflammasome Signaling: IL-1-beta AlphaLISA Primary Screen; AID 743279, 2014; THP-1 LPS/ATP IL-1B secretion, AlphaLISA, 16 h; active compounds read low; activity change, % at 57.5 µM; 4.7% of 360,000 active; in the data active = activity change below about -50%; inconclusive = mostly about -30% to -49%
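Secreted IL-1B measured by AlphaLISA bead assay after 16 h compound exposure of THP-1 cells; compounds (final up to 57.5 uM) added 1 h before LPS (250 ng/mL) and ATP (1.25 mM) stimulation; lower signal means less secretion.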
DT40 TDP1 no CPT: qHTS for Inhibitors of human tyrosyl-DNA phosphodiesterase 1 (TDP1): qHTS in cells in absence of CPT; DT40 Tdp1-/- hTDP1 cells, no CPT, ATP luminescence, 48 h; Potency, µM (series often up to 46.2 µM), for the others: at the top dose activity change, negative = growth inhibition, actives largely listed as inhibitors; 15% of 420,000 active; AID 686978, 2013; note: potency is the fitted concentration of half-maximal effect; nearly all actives have a fitted effect of over 55% in size
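Seeded 400 DT40-hTDP1 cells/well (vehicle DMSO, no 20 nM CPT); pinned compounds; ≥48 hr at 37 °C; CellTiter-Glo luminescence as viability measure.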
TDP1 cell CPT: qHTS for Inhibitors of human tyrosyl-DNA phosphodiesterase 1 (TDP1): qHTS in cells in presence of CPT | AID 686979, 2013 | Potency, µM (highest dose often 46.2 µM), for the others: at the highest dose activity change, negative = growth inhibition, hits mostly inhibitors | 12% of 420,000 active | chicken DT40 Tdp1-/-;hTDP1 cells + 20 nM CPT, ATP luminescence, 48 h; note: potency is the fitted concentration of half-maximal effect; nearly all actives have a fitted effect of over 55% in size
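Cell growth measured by CellTiter-Glo luminescence after a minimum 48 h, 37 C compound exposure with 20 nM CPT in Tdp1-knockout DT40 cells stably expressing hTDP1, seeded 400/well; qHTS titration format.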
* hit, by the source's call; ? = inconclusive; / = no result shown; ! = a repeat was not active; [ ] = remark or other dose. Unless noted, calls come from the whole dose curve; as a rule, active = well fitted curve in the direction sought with a large enough effect; inconclusive = small, poorly fitted or top-dose-only effect, or another doubt; inactive = no such curve, though single readings can be large; an effect the other way counts as inactive or inconclusive. Unless noted, % is set by controls: 0 for no effect and ±100 for the full control effect.

SMILES	HT1080-NT tox	HT1080 IDH1KD tx	IL1B secr inh	DT40 TDP1 no CPT	TDP1 cell CPT
COc1ccc(OC)c(NC(=O)Cc2csc(NC(=O)Nc3ccccc3OC)n2)c1	-4%	-13%	9	21µM*	?
COC(=O)c1ccccc1NC(=O)CCn1nc(C)c2c(C)n(-c3ccccc3)nc2c1=O	/	/	/	-23%	-26%
CCn1ccnc1CN(C)Cc1cn(-c2ccccc2)nc1-c1ccc(OC)cc1F	-19%	-30%	-74*	?	?
C[C@@H]1CC=C[C@H]2[C@H]1C(=O)N(Cc1ccccc1)[C@H]2c1ccc(Br)cc1F	-20%	-15%	60	?	?
CC(=O)N(CC(=O)Nc1sc(C)c(C)c1C(N)=O)Cc1ccccc1	18%	15%	-5	?	?
Cc1cc(-n2c(SCC(=O)NCc3ccccc3)nc3ccsc3c2=O)ccc1Cl	/	/	/	?	16µM*
O=C(CNC(=O)[C@@H]1Cc2ccccc2CN1)Nc1ccc2c(c1)OCCO2	10%	7%	-7	20%	-4%
CN(c1ccccc1)S(=O)(=O)c1ccc(C(=O)OCC(=O)NCc2cccs2)cc1	-27%	-14%	0	?	?
COCCNC(=O)C1(C)CCCN(CCOc2ccc(Cl)cc2)C1 (stereo not drawn)	18%	11%	-1	15µM*	?
COc1ccccc1NC(=O)Nc1nnc(CC(=O)Nc2ccccc2C)s1	-8%	-16%	8	?	?
C[C@@H](NC(=O)/C(C#N)=C/c1ccc(O)c(O)c1)c1ccccc1	?	?	28	13µM*!	24µM*
Cc1ccc2c(C)c(C(=O)N(Cc3ccc(F)cc3)C3CCS(=O)(=O)C3)oc2c1 (stereo not drawn)	-2%	-2%	?	?	?
CCOC(=O)C1CCCN(C(=O)c2cc(C)oc2C)CC1 (stereo not drawn)	24%	13%	1	-6%	-19%
CCOC(=O)c1c(C)[nH]c(C)c1S(=O)(=O)N1CCC(C(=O)N2CCN(c3cccc(C)c3C)CC2)CC1	/	/	/	?	18µM*
COc1ccc(OC)c(S(=O)(=O)NCC(c2ccc3c(c2)OCO3)N2CCOCC2)c1 (stereo not drawn)	0%	0%	2	0%	-5%
COc1ccc(C2C(C#N)=C(N)Oc3c2ccc2cccnc32)cc1OC (stereo not drawn)	?	0.65µM*	-10	2.6µM*	3.3µM*
N#Cc1ccccc1OCCCN1CCC(C(O)(c2ccccc2)c2ccccc2)CC1	?	?	?	?	18µM*
CCC1CN(C(=O)N2CCC(C(=O)N3CCN(c4ccc(F)cc4)CC3)CC2)c2ccccc2O1 (stereo not drawn)	/	/	/	21µM*	13µM*
Cc1cc(NC(=O)c2cc(-c3ccco3)on2)nn1Cc1ccc(Cl)cc1	-28%	-14%	8	26µM*	21µM*
CCCCCCCC/C=C\CCCCCCCC(=O)NCc1ccc(O)c(OC)c1	/	/	/	?	3.3µM*
CC(=O)c1ccc(NC(=O)CCc2c(C)nc3c(c(C)nn3-c3ccc(C)cc3)c2C)cc1	/	/	/	7.3µM*	?
CCCCN(c1ccccc1)S(=O)(=O)c1cc2c3c(c1)C(C)C(=O)N3CCC2 (stereo not drawn)	/	/	/	29µM*	10µM*
Cc1ccsc1C(=O)N(Cc1cc2cc3c(cc2nc1N1CCOCC1)CCC3)CC1CCCO1 (stereo not drawn)	/	/	/	-3%	-10%[9.04 µM]
c1ccc(C2=Nc3ccccc3OC2)cc1	-3%	-5%	14	11µM*	18µM*
Cc1ccc(C)c(NC(=O)CCc2nc(-c3ccc(C(C)(C)C)cc3)no2)c1	/	/	/	16µM*	23µM*
SMILES	HT1080-NT tox	HT1080 IDH1KD tx	IL1B secr inh	DT40 TDP1 no CPT	TDP1 cell CPT
Cc1cc(-c2ccc(Cl)cc2)c(C#N)c(N)n1	-15%	-4%	14	-7%	5%
CCCCNc1c(-c2ccc(OC)c(SC(C)CC)c2)nc2ccc(Cl)cn12 (stereo not drawn)	7%	-5%	-66*	26µM*	26µM*
COc1ccc(NC(=O)CSc2c3c(nc4ccccc24)CCCC3)c(OC)c1	?	?	-105*	18µM*	21µM*
COc1ccccc1CNC(=O)CCC(=O)N1Cc2cccc(OC)c2Oc2ncccc21	2%	5%	1	-10%	7%
Cc1ccc(NC(=O)c2sccc2-n2cccc2)c(C)c1	20%	25%	-1	?	21µM*
CCOc1ccc(CCNC(=O)NCc2noc3ccc(C)cc23)cc1	/	/	/	?	-24%
OC[C@]1(O)OC[C@@H](O)[C@H](O)[C@@H]1O	/	/	/	0%	-27%
CCc1cc2c(COC(=O)c3cccc(S(C)(=O)=O)c3)cc(=O)oc2cc1O	?	-14%	50	?	?
COc1ccc(C2CC(=O)Oc3cc(C)c(Cl)c(C)c32)cc1 (stereo not drawn)	-19%	?	36	?	?
O=C(/C=C/c1ccco1)NC(=S)Nc1cccc([N+](=O)[O-])c1	21µM*	13µM*	-7	15µM*	?
S=c1[nH]nc(C2CCCCC2)n1/N=C/c1ccc(Br)s1	-12%	-3%	2	?	?
CCn1ccnc1CN(C)Cc1c(C(=O)N2C[C@@H](C)O[C@@H](C)C2)nc2ccc(Cl)cn12	10%	3%	18	-5%	-7%
O=C(c1ccc2c(c1)OCO2)C1CCCN(Cc2ccccc2OC(F)F)C1 (stereo not drawn)	?	-12%	-26	?	16µM*
COc1cccc(Oc2ncnc(N)c2[N+](=O)[O-])c1	0%	-2%	?	-11%	3%
CCc1ccc(NC(=O)CSc2nccn(-c3ccc4c(c3)OCCO4)c2=O)cc1	-20%	-30%	-9	?	18µM*
COc1cc(NC(=O)CN(C)S(=O)(=O)c2ccc(C)cc2)cc(OC)c1	-9%	-6%	11	-24%	-16%
CCCNC(=O)c1cn(CC)c2cc(N3CCN(C(=O)c4ccco4)CC3)c(F)cc2c1=O	1%	0%	-6	21µM*	?
CCc1ccccc1NC(=O)c1nn(-c2ccc(C)cc2)c(=O)c2c1c1ccccc1n2C	/	/	/	-5%	-7%
